# In PubChem BioAssay:
# The source made the active and inactive calls.
# Key:
# [1] = E. coli DRC41 culture turbidity changes, primary screen, E. coli filamentation inducer project, strain DRC41, OD650, 48 h (AID 1152);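 note: E. coli MC1000 strain DRC41 lacking acrAB efflux pump and sulA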; details: E. coli DRC41 (acrAB sulA), higher = more signal, called active from +8 up or from −8 down
# [2] = small-molecule binders of probe aLefty1, primary screen, biochemical, small-molecule microarray, 635/667 nm fluorescence (AID 1153); details: higher = more signal;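 note: score merges spot fluorescence with signal-to-noise ratio from the scanned slide images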
# [3] = PSAC antagonists in infected red cells, primary screen, cell-based, P. falciparum Indochina, OD700, 1 h (AID 1154); details: P. falciparum Indochina infected RBC osmotic lysis, higher = more signal, called active from +8 up or from −8 down
# [4] = PSAC antagonists in infected red cells, primary screen, cell-based, P. falciparum Indochina, OD700, 2 h (AID 1155);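 note: lysis reports solute entry through the parasite surface anion channel PSAC; channel blockers reduce lysis of infected cells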; details: P. falciparum Indochina infected erythrocytes, osmotic lysis OD700; higher = more signal, called active from +8 up or from −8 down
# [5] = osmotic lysis modulators in infected erythrocytes, primary screen, PSAC antagonist project, cell-based, P. falciparum Indochina, OD700, 3 h (AID 1156); details: higher = more signal, called active from +8 up or from −8 down
# [6] = PSAC antagonists in infected red cells, primary screen, cell-based, P. falciparum Indochina, OD700, 18 h (AID 1157); details: P. falciparum Indochina infected erythrocytes, osmotic lysis OD700, 18 h; higher = more signal, called active from +8 up or from −8 down
# [7] = modulators of S6 phosphorylation in cells, primary screen, cell-based, A549, cytoblot, luminescence, serum-stimulated (AID 1158); details: A549 phospho-S6 cytoblot, 5 h, higher = more signal;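 note: serum-stimulated A549 lung adenocarcinoma cells; signal is phosphorylated S6 detected by cytoblot immunostaining with HRP secondary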
# [8] = molecular target: NADPH oxidase 2 (Homo sapiens) (UniProt P04839); experiment: NOX2-dependent H2O2 signal modulators, primary screen, NOX inhibitor project, cell-based, HEK293-NOX2, PMA-stimulated, Amplex Red fluorescence (AID 1159); details: 45 min, higher = more signal, called active from +8 up or from −8 down; note: test concentration not given here
# Chain of NADPH oxidase 2 (Homo sapiens) (P04839 whole entry, looked up): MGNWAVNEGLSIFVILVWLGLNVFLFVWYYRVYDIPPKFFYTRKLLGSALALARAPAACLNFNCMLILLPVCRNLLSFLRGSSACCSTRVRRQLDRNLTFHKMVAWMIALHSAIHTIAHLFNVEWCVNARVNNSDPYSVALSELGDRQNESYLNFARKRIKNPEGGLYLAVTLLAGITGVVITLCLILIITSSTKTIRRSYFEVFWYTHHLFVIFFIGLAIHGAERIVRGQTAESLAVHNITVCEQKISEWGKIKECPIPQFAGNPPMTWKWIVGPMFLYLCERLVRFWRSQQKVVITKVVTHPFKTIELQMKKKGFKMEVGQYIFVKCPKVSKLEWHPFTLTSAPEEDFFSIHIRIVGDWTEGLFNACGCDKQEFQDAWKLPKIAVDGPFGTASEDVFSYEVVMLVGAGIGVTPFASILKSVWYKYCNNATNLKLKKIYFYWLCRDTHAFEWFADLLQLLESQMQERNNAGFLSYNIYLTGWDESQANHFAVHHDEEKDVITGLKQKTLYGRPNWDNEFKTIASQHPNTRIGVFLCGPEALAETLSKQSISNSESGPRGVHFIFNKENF
# [9] = molecular target: NADPH oxidase 4 (Homo sapiens) (UniProt Q9NPH5); experiment: NOX4-dependent H2O2 signal modulators, primary screen, NOX inhibitor project, cell-based, HEK293-NOX4, tetracycline-induced, Amplex Red fluorescence (AID 1160); details: 45 min, higher = more signal, called active from +8 up or from −8 down
# Chain of NADPH oxidase 4 (Homo sapiens) (Q9NPH5 whole entry, looked up): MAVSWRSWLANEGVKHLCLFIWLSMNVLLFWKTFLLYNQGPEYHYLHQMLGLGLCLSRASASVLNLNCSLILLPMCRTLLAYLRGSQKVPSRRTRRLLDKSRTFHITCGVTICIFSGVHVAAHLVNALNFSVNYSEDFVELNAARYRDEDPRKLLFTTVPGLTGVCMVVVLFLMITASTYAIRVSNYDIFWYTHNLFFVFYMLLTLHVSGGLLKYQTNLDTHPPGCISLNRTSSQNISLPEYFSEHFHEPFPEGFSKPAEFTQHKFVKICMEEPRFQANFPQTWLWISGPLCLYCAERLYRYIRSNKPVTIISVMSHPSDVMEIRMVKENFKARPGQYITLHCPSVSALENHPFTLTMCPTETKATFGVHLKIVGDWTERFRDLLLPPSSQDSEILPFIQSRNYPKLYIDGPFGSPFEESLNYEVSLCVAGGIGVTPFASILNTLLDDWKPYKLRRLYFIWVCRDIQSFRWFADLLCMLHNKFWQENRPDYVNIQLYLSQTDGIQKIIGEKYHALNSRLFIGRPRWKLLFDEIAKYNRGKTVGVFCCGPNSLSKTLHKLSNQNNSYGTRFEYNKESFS
# [10] = molecular target: NADPH oxidase 5 (Homo sapiens) (UniProt Q96PH1); experiment: NOX5-dependent H2O2 signal modulators, primary screen, NOX inhibitor project, cell-based, HEK293-NOX5, Amplex Red fluorescence (AID 1161); details: HEK293-NOX5, ionomycin, 45 min, higher = more signal
# Chain of NADPH oxidase 5 (Homo sapiens) (Q96PH1 whole entry, looked up): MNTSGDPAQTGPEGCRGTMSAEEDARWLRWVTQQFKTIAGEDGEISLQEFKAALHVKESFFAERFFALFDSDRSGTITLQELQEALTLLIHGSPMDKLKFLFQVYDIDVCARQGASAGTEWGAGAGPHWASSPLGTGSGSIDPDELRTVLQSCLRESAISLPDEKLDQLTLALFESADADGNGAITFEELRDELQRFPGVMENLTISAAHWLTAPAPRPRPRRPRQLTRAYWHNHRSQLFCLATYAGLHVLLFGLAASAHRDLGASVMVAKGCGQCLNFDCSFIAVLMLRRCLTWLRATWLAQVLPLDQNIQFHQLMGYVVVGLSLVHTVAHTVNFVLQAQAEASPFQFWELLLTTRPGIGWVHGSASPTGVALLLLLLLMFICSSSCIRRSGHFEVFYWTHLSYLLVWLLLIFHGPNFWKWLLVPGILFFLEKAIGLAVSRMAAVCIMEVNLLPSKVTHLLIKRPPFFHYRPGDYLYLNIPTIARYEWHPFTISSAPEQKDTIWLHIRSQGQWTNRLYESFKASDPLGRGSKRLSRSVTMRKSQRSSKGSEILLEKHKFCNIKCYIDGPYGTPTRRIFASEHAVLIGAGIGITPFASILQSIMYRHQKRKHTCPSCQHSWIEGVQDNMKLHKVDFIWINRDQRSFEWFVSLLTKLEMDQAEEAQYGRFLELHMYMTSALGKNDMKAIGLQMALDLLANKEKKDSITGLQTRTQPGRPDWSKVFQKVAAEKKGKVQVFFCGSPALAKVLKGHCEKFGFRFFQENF
# [11] = A549 cell viability effects, profiling panel, calcein-AM fluorescence, 48 h, basal (AID 1162); details: higher = more signal; note: test concentration not given here
# [12] = adipocyte viability effects, profiling panel, cell-based, 3T3-L1 adipocytes, calcein-AM fluorescence, 48 h, basal (AID 1163); details: 3T3-L1 adipocytes viability, higher = more signal; note: test concentration not given here
# [13] = HepG2 cell viability effects, profiling panel, calcein-AM fluorescence, 48 h, basal (AID 1164); details: higher = more signal; note: test concentration not given here
# [14] = MM1S cell viability effects, profiling panel, calcein-AM fluorescence, 48 h, basal (AID 1165); details: higher = more signal;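 note: viability of MM1S multiple myeloma cells under basal unstimulated conditions; test concentration not given here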
# [15] = basal RPMI8226 viability, no added stimulus, profiling panel, cell-based, calcein-AM fluorescence, 48 h, PK04 Diversity Set (AID 1166); details: RPMI8226 myeloma viability, higher = more signal;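 note: cells grown under basal conditions without added stimulus; test concentration not given here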
# [16] = basal HepG2 mitochondrial membrane potential changes, profiling panel, cell-based, JC-1 fluorescence, 24 h, 100 nL compound (AID 1167); details: higher = more signal; note: test concentration not given here
# [17] = basal 3T3-L1 adipocyte mitochondrial potential changes, profiling panel, cell-based, JC-1 fluorescence, 3T3-L1 adipocytes, 24 h, 100 nL compound (AID 1168); details: JC-1 mitochondrial fluorescence, higher = more signal, called active from +8 up or from −8 down; note: test concentration not given here
# [18] = basal RPMI8226 mitochondrial membrane potential changes, profiling panel, cell-based, JC-1 fluorescence, 24 h, 100 nL compound (AID 1169); details: RPMI8226 myeloma, JC-1 mitochondrial potential fluorescence, higher = more signal; note: test concentration not given here
# [19] = basal MM1S mitochondrial membrane potential changes, profiling panel, cell-based, JC-1 fluorescence, 24 h, 100 nL compound (AID 1170); details: higher = more signal; note: test concentration not given here
# [20] = A549 lung cancer cell viability effects, profiling panel, resazurin fluorescence, 24 h, PK04 Diversity Set (AID 1171); details: higher = more signal, called active from +8 up or from −8 down; note: test concentration not given here
SMILES,z-score [1],composite z-score [2],z-score [3],z-score [4],z-score [5],z-score [6],z-score [7],z-score [8],z-score [9],z-score [10],z-score [11],z-score [12],z-score [13],z-score [14],z-score [15],z-score [16],z-score [17],z-score [18],z-score [19],z-score [20]
CO[C@H]1O[C@H](CO)[C@@H](OC(=O)CCc2ccccc2)[C@@H]2OC(=O)[C@@H](Cc3ccc4ccccc4c3)C/C=C/C[C@H](Cc3ccc4ccccc4c3)C(=O)O[C@@H]12,0.411 (inactive),-0.949,2.85 (inactive),-0.498 (inactive),-1.88 (inactive),-1.71 (inactive),0.795,1.5 (inactive),-0.27 (inactive),-0.995,1.39,0.284,1.27,-0.52,0.0085,0.111,0.945 (inactive),0.761,0.0944,-1.39 (inactive)
C[C@@]1([C@@H](NS(=O)(=O)c2cccc3cccnc23)c2ccc(-c3ccccc3)cc2)C[C@H]1C1CCCCC1,-2.47 (inactive),1.31,0.668 (inactive),0.367 (inactive),1.39 (inactive),0.691 (inactive),-0.79,0.168 (inactive),-0.61 (inactive),-1.99,-1,-0.516,-1.04,-1.28,-1.08,-1.46,-0.399 (inactive),0.698,-1.72,-0.892 (inactive)
CCOC(=O)C1=CC[C@@H](c2ccccc2)N(S(=O)(=O)c2ccc(C)cc2)[C@@H]1C#N,0.49 (inactive),0.082,4.46 (inactive),0.804 (inactive),0.0758 (inactive),1 (inactive),-0.268,0.224 (inactive),-0.615 (inactive),-0.14,0.25,-0.415,0.278,-3.21,-2.77,0.43,0.726 (inactive),-0.791,-2.41,0.433 (inactive)
C=CCC(OC(C)=O)[C@@H]1[C@@H](N(Cc2ccc(-c3ccccc3)cc2)C(=O)Cc2ccc(OC)cc2)c2cc(OCCCO)ccc2N1C(=O)Cc1ccc(OC)cc1 (stereo not given in full),-0.92 (inactive),0.299,3.76 (inactive),-0.313 (inactive),0.167 (inactive),0.141 (inactive),0.518,-3.55 (inactive),0.194 (inactive),-0.0291,0.0816,0.9,-0.103,0.11,-0.203,2.58,-0.454 (inactive),-0.0751,0.504,0.117 (inactive)
C=CC[C@H](OC(=O)Nc1ccc(SC)cc1)c1ccc(O)c(F)c1,-0.705 (inactive),0.0226,23.6 (active),4.93 (inactive),1.45 (inactive),0.966 (inactive),0.49,-5.66 (inactive),-2.66 (inactive),-3.08,-1.24,-0.152,-1.82,-1.59,-1.64,-3.17,2.25 (inactive),-0.325,-0.716,-1.01 (inactive)
CN(C)CCCC[C@@H]1NC(=O)[C@H]2C[C@@H](C(=O)NCCCCCCNC(=O)CS)[C@@H](c3cccc(OCCO)c3)N2C1=O,-0.175 (inactive),-0.139,2.29 (inactive),0.677 (inactive),1.26 (inactive),0.228 (inactive),-0.617,1.07 (inactive),0.981 (inactive),0.992,-0.234,-0.288,-0.384,-0.315,-0.357,-1.27,-0.0363 (inactive),0.503,-0.177,0.0246 (inactive)
C=CCNC(=O)[C@H]1[C@@H]2C(=O)O[C@@H](c3ccccc3)[C@@H](c3ccccc3)N2[C@@H](c2ccc(O)cc2)[C@]12C(=O)N(C(=O)OCCOC)c1ccc(C#Cc3ccc(OC)cc3)cc12,-0.983 (inactive),0.216,2.57 (inactive),1.28 (inactive),-0.829 (inactive),0.0195 (inactive),-0.376,1.62 (inactive),0.725 (inactive),1.13,-0.98,-1.44,0.147,-1.26,-1.2,-1.62,0.202 (inactive),-0.625,-0.804,-0.0733 (inactive)
CC1(C)OB(/C=C\CC(OC(=O)c2ccncc2)c2ccccc2)OC1(C)C (stereo not given),-0.318 (inactive),1.24,0.777 (inactive),-0.854 (inactive),-0.66 (inactive),-0.678 (inactive),-0.119,-2.45 (inactive),0.637 (inactive),-5.03,-0.0116,0.282,-0.691,-0.475,-1.45,-1.27,-0.928 (inactive),-0.194,0.343,0.0383 (inactive)
CC(C)c1ccc(NN2C(C(O)C(C)c3ccccc3)C=CC3C(=O)N(c4ccccc4)C(=O)C32)cc1 (stereo not given),-1.78 (inactive),1.24,0.187 (inactive),0.433 (inactive),0.215 (inactive),0.998 (inactive),-1.44,-0.818 (inactive),-2.63 (inactive),-4.03,-0.625,-0.856,-1.03,-1.1,-1.34,-2.13,-1.75 (inactive),-0.628,-0.102,-0.868 (inactive)
COc1cc(CO)cc(I)c1O[C@H]1C=C(C(=O)NCCO)C[C@@H](N(CCN2CCOCC2)C(=O)C2CCCO2)[C@@H]1O (stereo not given in full),2.39 (inactive),-0.245,0.961 (inactive),-0.339 (inactive),0.483 (inactive),0.108 (inactive),0.545,-0.842 (inactive),0.225 (inactive),0.235,1.51,-0.786,0.315,0.605,-0.984,1.68,-0.526 (inactive),0.385,-0.1,-0.0953 (inactive)
CN1C(=O)C2C=CC(C(O)c3cccs3)N(N(c3ccccc3)c3ccccc3)C2C1=O (stereo not given),-0.822 (inactive),0.25,0.929 (inactive),1 (inactive),0.157 (inactive),0.556 (inactive),-0.967,-0.915 (inactive),-1.84 (inactive),-1.25,-0.404,-1.97,0.44,0.442,0.398,0.27,-1.02 (inactive),-0.24,-0.694,-0.659 (inactive)
COC(=O)[C@@]1(Cc2ccc(F)cc2)[C@H]2c3cc(C(=O)N(C)C)n(Cc4ccsc4Br)c3C[C@H]2CN1C(=O)c1ccccc1,-1.62 (inactive),1.06,3.86 (inactive),0.413 (inactive),0.952 (inactive),0.765 (inactive),-0.155,-2.09 (inactive),-5.46 (inactive),-2.35,-0.981,-0.291,0.191,-0.766,-0.985,2.64,0.18 (inactive),0.415,-1.17,-0.836 (inactive)
CC[C@@H]1C=C(C(=O)O)[C@H](c2cccc(Cl)c2)N1S(=O)(=O)c1ccc(C)cc1,-1.23 (inactive),0.0043,0.522 (inactive),0.229 (inactive),-0.0699 (inactive),0.29 (inactive),-0.861,0.416 (inactive),0.185 (inactive),0.272,-0.0107,-0.762,0.223,0.126,0.0221,-0.743,-0.41 (inactive),-0.623,-0.343,-0.628 (inactive)
[N-]=[N+]=Nc1ccccc1C[C@@]1(C(=O)NCC(O)CO)N=C(c2ccc(OCCCO)cc2)O[C@@H]1c1ccccc1N=[N+]=[N-] (stereo not given in full),-0.193 (inactive),-0.281,30.3 (active),29.2 (active),0.0029 (inactive),8.12 (active),0.191,-1.55 (inactive),0.776 (inactive),1.85,-3.97,-0.0164,-4.63,-3.55,-3.85,-2,-0.264 (inactive),-1.21,-1.34,-3.27 (inactive)
COC(=O)C1=CC(CCCO)=CC(c2ccc(CN3CCCC3)cc2)N(C)C=C1C(=O)OC (stereo not given),0.265 (inactive),0.212,1.77 (inactive),0.422 (inactive),0.587 (inactive),0.155 (inactive),-0.387,0.452 (inactive),0.225 (inactive),0.463,0.71,-0.0962,0.204,0.608,0.433,0.91,0.735 (inactive),0.173,-0.537,-0.632 (inactive)
C=CCNC(=O)[C@H]1[C@@H]2C(=O)O[C@@H](c3ccccc3)[C@@H](c3ccccc3)N2[C@@H](c2ccc(OCCO)cc2)[C@]12C(=O)Nc1ccc(C#Cc3ccc(OC)cc3)cc12,-0.0405 (inactive),-0.248,3.42 (inactive),2.19 (inactive),0.866 (inactive),1.4 (inactive),-0.0157,0.87 (inactive),0.34 (inactive),1.43,-1.09,2.01,-0.845,-0.291,-2.14,-1.38,3.11 (inactive),-1.22,-0.867,-1.04 (inactive)
CC[C@@H](O[Si](C#C[Si](C(C)C)(C(C)C)C(C)C)(C(C)C)C(C)C)c1cn([C@H](C)c2ccccc2)nn1,0.854 (inactive),-0.0601,0.4 (inactive),0.209 (inactive),-0.969 (inactive),0.582 (inactive),-0.711,-0.0103 (inactive),-0.507 (inactive),0.0572,-0.7,-0.685,-0.499,0.375,0.253,-0.0266,-1.02 (inactive),0.0594,-0.876,0.566 (inactive)
COCCOC(=O)N1C(=O)[C@@]2(c3cc(C#CC4=CCCCC4)ccc31)[C@H](C(=O)N1CCCCCCC1)[C@H]1C(=O)O[C@H](c3ccccc3)[C@H](c3ccccc3)N1[C@@H]2c1ccccc1OCCO,0.857 (inactive),1.11,0.951 (inactive),1.01 (inactive),-0.249 (inactive),0.413 (inactive),0.526,-0.129 (inactive),0.322 (inactive),0.0795,-0.314,0.922,-0.107,-0.99,-0.813,0.0436,0.992 (inactive),-0.966,-0.982,0.356 (inactive)
